Measurements reported in the antibiotic and cytotoxicity screens of Wong et al. (2023).
The whole screen tested about 39,000 compounds, of which about 3,300 (8.5%) were called active. What follows is part of a selection rich in actives, with near analogues and random picks from the rest.

What follows are compounds tested on HepG2 (assay: cytotoxicity call (relative viability < 0.9)). Conditions: 10 µM.

Row | Compound | cytotoxicity call
1 | C[C@H](CO)N1C[C@H](C)[C@@H](CN(C)C(=O)Nc2cccc3ccccc23)OCCCC[C@H](C)Oc2ccc(NS(=O)(=O)c3ccc(F)cc3)cc2C1=O | inactive
2 | CCNc1nc(NCC)nc(OCC#N)n1 | inactive
3 | C[C@H](CO)N1C[C@H](C)[C@H](CN(C)Cc2ccc(-c3ccccc3)cc2)Oc2ccc(NC(=O)NC3CCCCC3)cc2C1=O | inactive
4 | COc1ccc([Si](C)(C)[C@@H]2[C@@H](CCO)O[C@]3(C(=O)N(Cc4ccccc4)c4ccc(N5C(=O)c6ccccc6Oc6ccccc65)cc43)[C@H]2C)cc1 | inactive
5 | CCN(CC)C(=S)SSC(=S)N(CC)CC | active
6 | COc1ccc(NC(=O)N(C)C[C@@H]2Oc3c(NC(=O)c4cc(C)nn4C)cccc3C(=O)N([C@@H](C)CO)C[C@H]2C)cc1 | inactive
7 | COc1cccc(C#Cc2ccc3c(c2)O[C@@H](CN(C)C(C)=O)[C@H](C)CN([C@H](C)CO)S3(=O)=O)c1 | inactive
8 | N=C(N)c1ccc2nc(-c3cc(CC(=O)N[C@@H](CC(=O)O)C(=O)O)cc(-c4cc(S(N)(=O)=O)ccc4O)c3O)[nH]c2c1 | inactive
9 | Nc1ncccc1O | inactive
10 | C[C@H](CO)N1C[C@H](C)[C@H](CN(C)Cc2ccccc2)Oc2c(NS(=O)(=O)c3cn(C)cn3)cccc2C1=O | inactive
11 | C=c1cc(C)ccc1=C1NN=C(NC(C)=O)O1 | inactive
12 | COc1ccc(S(=O)(=O)N(C)C[C@H]2Oc3ccc(NC(=O)C4CC4)cc3CC(=O)N([C@@H](C)CO)C[C@@H]2C)cc1 | inactive
13 | CC(C)OC(=O)[C@H](C)N[P@](=O)(OC[C@H]1O[C@@H](n2ccc(=O)[nH]c2=O)[C@@](C)(O)[C@@H]1O)Oc1ccccc1 | inactive
14 | COCC#Cc1ccc2c(c1)O[C@H](CN(C)C(=O)COC)[C@H](C)CN([C@@H](C)CO)S2(=O)=O | inactive
15 | Cc1ccc(S(=O)(=O)Nc2cccc3c2O[C@@H](CN(C)S(=O)(=O)c2ccc(F)cc2)[C@@H](C)CN([C@H](C)CO)C3=O)cc1 | inactive
16 | C[C@@H]1CN([C@H](C)CO)C(=O)c2cc(NS(=O)(=O)c3cn(C)cn3)ccc2O[C@@H]1CN(C)S(=O)(=O)c1cccs1 | inactive
17 | C[C@@H]1CN([C@@H](C)CO)C(=O)CCCn2nncc2CO[C@H]1CN(C)C(=O)c1ccc(N2CCN(C)CC2)cc1 | inactive
18 | O=C(C1=C[C@H](c2ccc(Br)cc2)C[C@H](OCc2ccc(CO)cc2)O1)N1CCN(Cc2ccccc2)CC1 | inactive
19 | O=C(Nc1ccccc1C(=O)O)c1nnc[nH]1 | inactive
20 | C[C@@H]1CN([C@@H](C)CO)C(=O)c2cc(NC(=O)Nc3cccc4ccccc34)ccc2O[C@H]1CN(C)Cc1ccccc1 | inactive
21 | CO[C@@H](C(=O)N(C)C[C@@H]1OCc2ccccc2-c2c(n(C)c3ccccc23)C(=O)N([C@H](C)CO)C[C@@H]1C)c1ccccc1 | inactive
22 | C[C@@H]1CN([C@@H](C)CO)C(=O)Cc2cc(NC(=O)CCC(F)(F)F)ccc2O[C@@H]1CN(C)Cc1ccc(Cl)c(Cl)c1 | active
23 | COc1ccc(CN(C)C[C@H]2Oc3ccc(NS(=O)(=O)c4cn(C)cn4)cc3CC(=O)N([C@@H](C)CO)C[C@H]2C)cc1 | inactive
24 | COc1ccnc(N)c1 | inactive

Row | Compound | cytotoxicity call
25 | C[C@@H]1CCCCO[C@@H](CN(C)Cc2ccc(C(F)(F)F)cc2)[C@H](C)CN([C@H](C)CO)C(=O)c2cc(NS(=O)(=O)c3ccc(Cl)cc3)ccc2O1 | active
26 | COc1ccccc1CN1C(=O)c2ccccc2[C@@]2(Cc3ccccc3N(C3CC3)C2=O)[C@@H]1c1ccc(CO)cc1 | inactive
27 | COc1ccc2c3c([nH]c2c1)[C@H](CO)N(C[C@]13CCN(CC1)Cc1ccc(cc1)F)C(=O)Nc1ccc(cc1)F | active
28 | C[C@H]1CN([C@@H](C)CO)C(=O)Cc2cc(NC(=O)Nc3cccc4ccccc34)ccc2O[C@@H]1CN(C)Cc1ccccc1 | inactive
29 | COCC(=O)Nc1ccc2c(c1)OC[C@H](C)N(C(=O)Cc1ccccn1)C[C@H](C)[C@H](OC)CN(C)C2=O | inactive
30 | COc1ccccc1-c1cnc2c(c1)C(=O)N([C@@H](C)CO)C[C@H](C)[C@@H](CN(C)C(=O)c1ccncc1)O2 | inactive
31 | C[C@@H]1CN([C@H](C)CO)C(=O)CCCn2nncc2CO[C@H]1CN(C)S(=O)(=O)c1cccc(C#N)c1 | inactive
32 | C[C@@H]1CN([C@H](C)CO)C(=O)c2cc(NC(=O)Nc3ccc4c(c3)OCO4)ccc2O[C@@H](C)CCCCO[C@@H]1CN(C)Cc1ccc(Cl)c(Cl)c1 | active
33 | COCC(=O)Nc1ccc2c(c1)C(=O)N(C)C[C@@H](OC)[C@H](C)CN(C(=O)Cc1ccccn1)[C@H](C)CO2 | inactive
34 | C[C@@H]1CN([C@@H](C)CO)C(=O)c2cc(NC(=O)Nc3ccc4c(c3)OCO4)ccc2O[C@@H](C)CCCCO[C@@H]1CN(C)CC1CCCCC1 | inactive
35 | C[C@@H]1CCCCO[C@@H](CN(C)Cc2ccccc2)[C@@H](C)CN([C@H](C)CO)C(=O)c2cc(NC(=O)Nc3ccc(C(F)(F)F)cc3)ccc2O1 | active
36 | C[C@H](CO)N1C[C@H](C)[C@H](CN(C)S(=O)(=O)c2ccc(Cl)cc2)Oc2ccc(NC(=O)Nc3ccc(C(F)(F)F)cc3)cc2CC1=O | active
37 | C[C@H]1CN([C@@H](C)CO)C(=O)Cc2cc(NC(=O)CCCCCC(=O)Nc3ccccc3N)ccc2O[C@H]1CN(C)Cc1ccccc1 | inactive
38 | CC(C)(C)OC(=O)Nc1cccc([C@@H]2CC(=O)N(C(=O)OCc3ccccc3)[C@@H]2C(=O)Nc2cccc3cccnc23)c1 | inactive
39 | C[C@@H]1CN([C@@H](C)CO)S(=O)(=O)c2ccc(-c3cccc(C#N)c3)cc2O[C@@H]1CN(C)C(=O)c1cccnc1 | inactive
40 | COc1ccc(S(=O)(=O)N(C)C[C@@H]2Oc3ccc(NC(=O)Nc4cccc5ccccc45)cc3C(=O)N([C@@H](C)CO)C[C@H]2C)cc1 | inactive
41 | C[C@@H]1CN([C@@H](C)CO)C(=O)c2cc(NC(=O)CCN3CCOCC3)ccc2O[C@H]1CN(C)C(=O)Nc1ccc2c(c1)OCO2 | inactive
42 | COc1ccc(S(=O)(=O)N(C)C)cc1 | inactive
43 | Cc1noc(C)c1S(=O)(=O)Nc1ccc2c(c1)C(=O)N([C@@H](C)CO)C[C@@H](C)[C@@H](CN(C)C(=O)Nc1ccc3c(c1)OCO3)O2 | inactive
44 | C[C@H]1CN([C@@H](C)CO)C(=O)c2cccc(NC(=O)Nc3cccc4ccccc34)c2O[C@@H]1CN(C)S(=O)(=O)c1cccs1 | inactive
45 | COc1ccccc1C(=O)Nc1ccc2c(c1)C(=O)N(C)[C@H]1CC[C@@H](CC(=O)NCCc3ccncc3)O[C@H]1CO2 | inactive
46 | C[C@H]1CCCCO[C@H](CN(C)Cc2ccccc2)[C@@H](C)CN([C@@H](C)CO)C(=O)c2cc(NC(=O)Nc3ccc(C(F)(F)F)cc3)ccc2O1 | active
47 | COC(=O)/C=C/C(=O)O | inactive
48 | Cc1noc(C)c1S(=O)(=O)N(C)C[C@H]1Oc2ccc(NC(=O)CCCN(C)C)cc2C(=O)N([C@H](C)CO)C[C@@H]1C | inactive

Row | Compound | cytotoxicity call
49 | CO[C@@H]1CN(C)C(=O)c2ccc(NC(=O)c3ccccc3)cc2OC[C@H](C)N(C(=O)CN(C)C)C[C@@H]1C | inactive
50 | CC(C)CC(NC(=O)C(C)NC(=O)CNC(=O)C(NC=O)C(C)C)C(=O)NC(C)C(=O)NC(C(=O)NC(C(=O)NC(C(=O)NC(Cc1c[nH]c2ccccc12)C(=O)NC(CC(C)C)C(=O)NC(Cc1c[nH]c2ccccc12)C(=O)NC(CC(C)C)C(=O)NC(Cc1c[nH]c2ccccc12)C(=O)NC(CC(C)C)C(=O)NC(Cc1c[nH]c2ccccc12)C(=O)NCCO)C(C)C)C(C)C)C(C)C (stereo not drawn) [GRAMICIDIN (gramicidin A shown) ] | active
51 | OC[C@H]1O[C@@H](n2cnc3c(NC4CCCC4)ncnc32)[C@H](O)[C@@H]1O | inactive
52 | C[C@@H]1CCCCO[C@H](CN(C)CC2CCCCC2)[C@@H](C)CN([C@H](C)CO)C(=O)c2cc(NC(=O)Nc3ccc(C(F)(F)F)cc3)ccc2O1 | active
53 | Cc1noc(C)c1S(=O)(=O)Nc1ccc2c(c1)CC(=O)N([C@H](C)CO)C[C@@H](C)[C@@H](CN(C)C(=O)Nc1ccccc1)O2 | inactive
54 | C[C@H]1CN([C@@H](C)CO)C(=O)Cc2cc(NC(=O)c3ccncc3)ccc2O[C@@H]1CN(C)S(=O)(=O)c1cccs1 | inactive
55 | Cc1ccc(S(=O)(=O)Nc2ccc3c(c2)C(=O)N([C@H](C)CO)C[C@@H](C)[C@H](CN(C)Cc2ccc(C(F)(F)F)cc2)O3)cc1 | active
56 | C[C@H](CO)N1C[C@H](C)[C@@H](CN(C)C(=O)Nc2cccc3ccccc23)OCCCC[C@H](C)Oc2ccc(NC(=O)Nc3ccccc3)cc2C1=O | inactive
57 | C[C@@H]1CN([C@H](C)CO)C(=O)c2cc(NC(=O)Cc3ccccc3)ccc2O[C@@H](C)CCCCO[C@H]1CN(C)Cc1ccccc1 | inactive
58 | CC[C@@H]1OC(=O)C[C@@H](O)[C@H](C)[C@@H](O[C@@H]2O[C@H](C)[C@@H](O)[C@H](N(C)C)[C@H]2O)[C@@H](CCN2C[C@H](C)C[C@H](C)C2)C[C@@H](C)C(=O)/C=C/C(C)=C\[C@@H]1CO[C@@H]1O[C@H](C)[C@@H](O)[C@@H](OC)[C@H]1OC | inactive
59 | COc1ccc(CN(C)C[C@H]2OCCCC[C@@H](C)Oc3ccc(NC(=O)C4CCCCC4)cc3C(=O)N([C@@H](C)CO)C[C@@H]2C)cc1 | inactive
60 | C=CCCCCCCCCC(=O)Nc1ccccc1C | inactive
61 | Cc1noc(C)c1NC(=O)Nc1ccc2c(c1)CC(=O)N([C@H](C)CO)C[C@H](C)[C@@H](CN(C)S(=O)(=O)c1cccs1)O2 | inactive
62 | C[C@@H]1CN([C@H](C)CO)C(=O)c2cc(NS(=O)(=O)c3ccc(F)cc3)ccc2O[C@@H](C)CCCCO[C@@H]1CN(C)CC1CCCCC1 | inactive
63 | Cc1cc(Nc2cc(C)on2)nc([C@H]2CCN(C(=O)CN)C2)n1 | inactive
64 | CC(C)[C@H]1CC[C@@H](C)C[C@@H]1NC(=O)c1cccc2ccccc12 | inactive
65 | COc1ccc([Si](C)(C)[C@H]2[C@H](CC(=O)N(CCO)Cc3ccccc3)O[C@@]3(C(=O)N(Cc4cccc(N5CCOC5=O)c4)c4ccccc43)[C@@H]2C)cc1 | inactive
66 | CC(C)CCCC(=O)N[C@@H](CCNCS(=O)(=O)O)C(=O)N[C@H](C(=O)N[C@@H](CCNCS(=O)(=O)O)C(=O)N[C@H]1CCNC(=O)[C@H]([C@@H](C)O)NC(=O)[C@H](CCNCS(=O)(=O)O)NC(=O)[C@H](CCNCS(=O)(=O)O)NC(=O)[C@H](CC(C)C)NC(=O)[C@H](CC(C)C)NC(=O)[C@H](CCNCS(=O)(=O)O)NC1=O)[C@@H](C)O | inactive
67 | O=C(C[C@H]1C=C[C@@H](NC(=O)CN2CCOCC2)[C@@H](CO)O1)NCCc1ccccc1 | inactive
68 | C[C@@H]1CN([C@@H](C)CO)C(=O)Cc2cc(NC(=O)Nc3ccc4c(c3)OCO4)ccc2O[C@H]1CN(C)Cc1ccc(-c2ccccc2)cc1 | active
69 | Cn1cnc(CCNC(=O)C[C@H]2CC[C@H]3[C@@H](COC[C@H](O)CN3C(=O)C3CC3)O2)c1 | inactive
70 | CN(C)CCNC(=O)[C@H]1Cn2ccnc2C2(CCN(Cc3nccs3)CC2)O1 | inactive
